Source: PubChem (The Scripps Research Institute Molecular Screening Center)
In the library only some 4.8% were active in any assay of this set; here they are far more common.
DAX1 inh-1 – inhibitors of human orphan nuclear receptor DAX1 (NR0B1). P51843. HEK293 Gal4-DAX1 luciferase reporter, luminescence. inhibition, % at 6.75 µM. 0.99% of 340,000 active. AID 504766;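 active means inhibition above the mean over all tested compounds plus 3 SD, cut at about 4.2% in these data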;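 further: 0% = DAX1-transfected cells with DMSO and 100% = empty-vector control cells with DMSO; inhibition shows as a rise in luminescence from relieved DAX1 repression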
Target sequence (P51843 207-470 limits assumed): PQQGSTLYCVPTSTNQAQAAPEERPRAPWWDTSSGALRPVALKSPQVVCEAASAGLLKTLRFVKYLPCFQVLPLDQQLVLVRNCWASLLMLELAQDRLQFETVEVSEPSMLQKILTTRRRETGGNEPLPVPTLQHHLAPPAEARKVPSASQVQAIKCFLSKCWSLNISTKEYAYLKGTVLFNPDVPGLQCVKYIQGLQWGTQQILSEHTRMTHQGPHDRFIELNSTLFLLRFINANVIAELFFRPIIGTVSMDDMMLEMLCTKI
ssDAF12 agonist – S. stercoralis DAF-12 activation, primary screen | HEK293 ssDAF-12/GRIP1 lit1-tk-luc reporter, luminescence; % of 3 µM dafachronic acid response | activation, % at 6.8 µM | 1% of 370,000 active | AID 652126;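 active means activation above the mean over all tested compounds plus 3 SD, cut at about 0.9% in these data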;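 further: 0% = DMSO-only wells and 100% = 3 µM delta7-dafachronic acid wells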
hcDAF-12 act – H. contortus DAF-12 activation, primary screen; HEK293 hcDAF-12 lit1-tk-luc reporter, luminescence; 0% DMSO, 100% Δ7-dafachronic acid; AID 652067; 1.4% of 370,000 active; activation, % at 6.8 µM;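 active means activation above the mean of all tested compounds plus 3 SD, cut at about 5.5% in these data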;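 further: 100% = response to 3 µM Δ7-dafachronic acid high control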
DAX1 inh-2 – blocks DAX1 repression of SF-1 activated StAR promoter. inhibition, % at 6.8 µM. 1.1% of 370,000 active. HEK293T StAR-luciferase reporter, SF-1/DAX-1 repression relief. AID 652010;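 active means inhibition above the mean over all tested compounds plus 3 SD, cut at about 3.6% in these data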;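 further: 0% = DAX-1 cells with DMSO and 100% = cells lacking DAX-1 with DMSO; higher inhibition means more luminescence from relief of DAX-1 repression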
SMARCA2 activ – increases SMARCA2 function in MMTV reporter cells; MG213 cells, MMTV-luciferase reporter, dexamethasone, overnight; activation, % at 9.1 µM; 1% of 370,000 active; in the data active means activation above about 7.8%;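 further: 0% = vehicle wells and 100% = reference activator wells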
hgDAF12 agonist – agonists of H. glycines DAF-12 nuclear receptor; HEK293 GAL4-hgDAF12 UAS-luciferase reporter, agonist luminescence; normalized to butyrate control; activation, % at 6.8 µM; 1.8% of 370,000 active;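 active means activation above a cutoff set at the mean of all screened compounds plus 3 SD, cut at about 10% in these data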;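 further: 0% = DMSO wells and 100% = sodium butyrate wells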
DAX1 conf – NR0B1 (human) inhibition, confirmation. shares compounds with DAX1 inh-2. HEK293T StAR-promoter luciferase reporter, SF-1/DAX-1 repression. inhibition, % at 6.8 µM. 87% of 2,400 active. AID 652134;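 active means inhibition above the average of every tested compound plus 3 SD, cut at about 3.8% in these data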;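 further: 0% = DAX-1 cells with DMSO and 100% = no DAX-1 control cells with DMSO; active compounds raise luminescence by relieving repression of the StAR reporter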
SF1 mutant ctr – counter-screen for DAX1 inhibitors: nonselective inhibitors with SF-1 AF2 mutant. shares compounds with DAX1 inh-2. HEK293 StAR-luciferase, luminescence. inhibition, % at 6.8 µM. 78% of 2,400 active. AID 652136;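 active means inhibition above the mean of all tested compounds plus 3 SD, cut at about 3% in these data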;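 further: 0% = DAX-1 transfected cells with DMSO and 100% = cells without DAX-1 with DMSO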
Starred values were filed as active, the others as inactive; . = no result given.

SMILES	DAX1 inh-1	ssDAF12 agonist	hcDAF-12 act	DAX1 inh-2	SMARCA2 activ	hgDAF12 agonist	DAX1 conf	SF1 mutant ctr
Cc1ccnc(NC(=O)CNC(=O)COc2ccccc2)c1	2	0.9*	3	7.6*	3	9	7.2*	4.0*
O=C(C(=O)N1CCN(C(=O)C2CCC2)CC1)c1cccc(C(F)(F)F)c1	.	-1	3	1	-2	0	.	.
O=C(NCCN1CCC(n2c(=O)[nH]c3cc(Cl)ccc32)CC1)c1ccc(F)cc1	.	-1	1	1	1	1	.	.
O=C(CSc1nnc(NC(=O)c2ccccc2F)s1)NCc1ccco1	1	0	2	6.3*	3	7	5.9*	6.4*
O=C(Nc1nccs1)c1ccc(Cl)s1	0	-1	0	1	2	6	.	.
O=C(OCC(=O)N1CCCCC1)c1cc(=O)[nH]c2ccccc12	1	-1	3	4.9*	4	6	3	2
COc1ccc(-c2coc3cc(O)ccc3c2=O)cc1	2	0	5	4.9*	3	8	11*	5.1*
O=C(O)/C=C/c1cnn(-c2ccccc2)c1	-2	-1	1	5.0*	2	3	7.3*	3.5*
Cc1ccccc1S(=O)(=O)/N=C(/Nc1nc2ccccc2s1)c1ccccc1	0	0	2	5.5*	4	11*	3.8*	4.1*
CCOC(=O)c1n[nH]c2ccccc12	0	-2	0	0	2	1	.	.
COc1ccc(Oc2c(-c3cccs3)cnn(-c3ccc(C)cc3)c2=O)cc1	.	-1	-2	.	.	-2	.	.
COc1cc(Cl)cc(/C=C/c2ccc3cccc(O)c3n2)c1OC	1	-1	0	1	-1	1	.	.
CC(C)(C)c1ccc(-c2nnc3n2N=C(c2ccc(Cl)cc2)CS3)cc1	.	-2	0	-1	-3	0	.	.
CC1=C(/C=C/C(C)=C/C=C/C(C)=C\C(=O)O)C(C)(C)CCC1	-1	-1	-3	5.9*	4	-5	18*	7.5*
O=C(N1CCc2ccccc2C1)n1cc(C(O)(c2ccccc2)c2ccccc2)nn1	.	-2	-5	.	.	-10	.	.
Cc1ccc(Nc2n[nH]c(=S)s2)cc1F	2	0	1	5.4*	-1	6	4.3*	2.9*
CC(C)c1nnc(NC(=O)c2ccc3ccccc3c2)s1	2	0	5.7*	12*	5	13*	13*	8.1*
O=C(c1cc(-c2ccc(Cl)cc2Cl)on1)N1CCOCC1	-3	0	4	6.1*	1	6	7.9*	2
O=C(O)c1ccc(N/N=C/c2ccc(-c3cccc(Cl)c3)o2)cc1	7.2*	1.0*	6	6.2*	6	16*	13*	7.6*
O=[N+]([O-])c1ccc(Nc2ccc(F)cc2)nc1	-1	-2	-2	0	-1	1	.	.
COc1ccc(Cc2nc3ccc(C(=O)N4CCOCC4)cc3o2)cc1	2	0	4	5.4*	5	10	7.4*	3.8*
O=C(C1CCN(c2ncnc3c2sc2cccc(F)c23)CC1)N1CCN(C(=O)C2CCCO2)CC1 (configuration not stated)	.	0	-1	-1	-6	2	.	.
O=C(CSc1ccccc1)N1CCC(Oc2cccnc2)CC1	.	-1	-1	1	0	9	.	.
CCOC(=O)C1=C[C@@H](C(C)(C)C)N(S(=O)(=O)c2ccc([N+](=O)[O-])cc2)[C@H]1c1ccccc1Cl	.	-1	0	-2	-4	0	.	.
Cc1nnc(NC(=O)c2nc(S(=O)(=O)Cc3ccccc3)ncc2Cl)s1	2	-1	-2	5.6*	-9	2	3	-2
SMILES	DAX1 inh-1	ssDAF12 agonist	hcDAF-12 act	DAX1 inh-2	SMARCA2 activ	hgDAF12 agonist	DAX1 conf	SF1 mutant ctr
COc1ccc(-c2cn3cc(C)ccc3n2)cc1F	-2	0	5.6*	4.8*	3	10	12*	1
O=C(Nc1ccc(F)c(Cl)c1)c1csc([C@@H]2C[C@H](O)[C@@H](CO)O2)n1	.	-1	3	4.7*	-3	2	3	2
O=C(c1ccc2nc(Cc3ccccc3F)oc2c1)N1CC[C@H](O)C1	0	-1	4	6.2*	-2	6	5.9*	1
CC(C)(C)NC(=O)C(c1ccccc1)n1c(=O)c(-c2cc3ccccc3[nH]2)nc2ccccc21 (configuration not stated)	.	-1	1	-1	-3	1	.	.
Cc1ccsc1C(=O)OCC(=O)N1CCc2ccccc2C1	2	0	2	6.9*	5	11*	13*	5.9*
Nc1c(C(=O)Nc2ccc3c(c2)OCCO3)nnn1Cc1ccccc1Cl	0	-1	2	7.0*	1	7	9.1*	5.5*
COc1cccc(C=Cc2nccc3ccccc23)c1OC	0	-1	4	6.1*	7	11*	3.8*	2
CCc1ccc(OCC(=O)NC(=S)Nc2ccc(Br)c(C)n2)cc1	2	-1	4	0	1	-1	.	.
Cc1ccc(C(=O)N2CCN(c3ccc(NC(=O)c4cccnc4Cl)cc3)CC2)cc1	-2	-1	-3	-1	-1	-1	.	.
N/C(=N\N=C\c1ccc2c(c1)OCO2)c1nonc1N	-2	0	5.9*	6.2*	2	8	18*	9.6*
Cc1cccc(NC(=O)NC2CCCCCCC2)c1	1	0	1	5.7*	6	8	4.9*	3.6*
CC(=O)C1=C(O)C(=O)N(c2ccc(Br)cc2)C1c1ccc(Br)cc1 (configuration not stated)	1	0	-1	0	0	5	.	.
COc1ccc2cc(CCNC(=O)c3ccco3)c(=O)[nH]c2c1	1	0	5	6.0*	3	11*	9.4*	5.8*
COc1ccc(C(CNC(=O)c2cc3c(s2)CCC(C)C3)N2CCCC2)cc1 (configuration not stated)	0	-1	-1	5.8*	0	1	5.8*	3.0*
O=c1[nH]c(C(F)(F)F)nc2c1nc1n2CCC1	0	0	1	0	3	3	.	.
CCc1nnc(NC(=O)c2ccc(OC)cc2OC)s1	0	0	6.1*	6.8*	0	12*	13*	5.7*
COc1ccc(C(=O)OC2CCN(c3ncc(C(F)(F)F)cc3Cl)CC2)cc1	1	-2	1	-1	0	1	.	.
